D3 ag = D3 dopamine receptor (human) agonism. P35462. D3R DiscoveRx beta-arrestin cells, luminescence, 90 min. max activation, %. 0.58% of 410,000 active. AID 652048; in the data active means max activation above about 30%; further: 0% is about no effect
Target sequence (P35462 whole entry, looked up): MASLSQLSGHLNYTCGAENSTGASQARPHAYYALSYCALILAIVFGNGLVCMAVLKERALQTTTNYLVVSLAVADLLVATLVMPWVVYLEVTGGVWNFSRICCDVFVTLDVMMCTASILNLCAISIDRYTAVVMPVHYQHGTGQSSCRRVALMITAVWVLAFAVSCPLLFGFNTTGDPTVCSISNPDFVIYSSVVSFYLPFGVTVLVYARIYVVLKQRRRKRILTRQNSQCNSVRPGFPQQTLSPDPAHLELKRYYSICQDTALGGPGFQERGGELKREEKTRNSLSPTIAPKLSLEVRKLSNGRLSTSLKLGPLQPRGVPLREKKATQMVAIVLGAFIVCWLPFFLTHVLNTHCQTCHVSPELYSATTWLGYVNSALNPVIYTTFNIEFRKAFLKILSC
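Cells at 1500/well, incubated overnight, then treated with pinned compounds (dopamine as control) for 90 min at 37 degrees C. DiscoveRx reagent added for 30 - 60 minutes at room temperature; luminescence read.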
ClpP mod = qHTS Assay for Activators of ClpP; purified B. subtilis ClpP, FRET peptide cleavage, 20 min; Potency, µM (top dose mostly 57.5 µM), inactives show top-dose activity change, negative = active; 1.9% of 340,000 active; AID 651965, 2013; active means well fitted falling curve with a large enough effect; inconclusive means small, poorly fitted or top-dose-only effect; inactive means no such curve, though single readings can be large or run the other way; further: potency means the concentration at half of the fitted maximal effect; the source files actives as falling curves though it sought activators and does not explain the sign; nearly all actives have a fitted effect of over 65% in size
Target sequence (P80244 whole entry, looked up): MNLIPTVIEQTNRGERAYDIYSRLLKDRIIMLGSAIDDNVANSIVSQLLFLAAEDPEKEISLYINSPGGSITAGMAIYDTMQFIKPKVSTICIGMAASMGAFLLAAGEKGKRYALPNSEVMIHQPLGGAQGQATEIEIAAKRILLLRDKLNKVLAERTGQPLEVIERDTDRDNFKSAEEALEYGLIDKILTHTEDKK
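ClpP 10 microg/mL final, pH 8 Tris/KCl buffer with BSA, glycerol, Tween-20; compound pinned in; FRET-FV substrate; RT 20 min; Ex320/Em430; ΔFRET vs ADEP 5.8 microM, DMSO, no enzyme.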
D3 antag = D3 dopamine receptor (human) antagonism; D3R cells, DiscoveRx beta-arrestin luminescence, antagonist mode; active compounds read low; max response, negative = inhibition, %; 2.5% of 360,000 active; in the data active means max response below about -50%; inconclusive means no clear call, values can overlap the other calls; further: on the % scale 0 is the no-effect control and ±100 the full control effect
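Cells plated overnight at 1500 cells/well, then exposed to library compounds with dopamine controls for 90 minutes at 37 degrees C. DiscoveRx reagent added for 30–60 minutes at room temperature; luminescence read, quantitative HTS format.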
GLP-1R agonist = agonists of human GLP-1 receptor. P43220. HEK293 GLP-1R CRE-luciferase, luminescence, 4-6 h; cells express a hypersensitive GLP-1R form. Potency, µM (top dose mostly 45.6 µM), inactives show top-dose activation, hits mostly activators. AID 624172. 0.007% of 380,000 active; further: potency means the concentration at half of the fitted maximal effect; % of control where 0% means no effect
GLP-1R inv ag = GLP-1 receptor (human) inverse agonism | AID 624417 | 1.6% of 410,000 active | P43220 | HEK293 GLP-1R CRE-luciferase, luminescence, 24 h; GLP-1R form is constitutively active | Potency, µM (highest dose often 38.3 µM), for inactives: at the highest dose activity change, negative = inhibition, usual class: inhibitors; further: potency means the concentration at half of the fitted maximal effect; on the % scale 0 is the no-effect control and ±100 the full control effect; nearly all actives have a fitted effect of over 55% in size
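Cells are plated, allowed 12 hours at 37 deg C, then treated with compounds for 24 hr before luciferase detection reagent is added and luminescence is read after 12 min at room temperature. The HEK293 line carries constitutively active GLP-1R with a cAMP-responsive reporter.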
HEK293 tox = cytotoxic in the GLP-1 receptor inverse agonist counter-screen; HEK293 cAMP-luciferase reporter cells, luminescence, 24 h; Potency, µM (highest dose often 38.3 µM), inactives show at the top dose activity change, negative = inhibition, most hits filed as inhibitors; 0.13% of 410,000 active; AID 624418;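 further: loss of luciferase light is scored as toxicity; potency means the concentration at half of the fitted maximal effect; on the % scale 0 is the no-effect control and ±100 the full control effect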
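Cells in DMEM/10% Nu serum/1% pen-strep, 1536-well format. Pre-incubated 12 h, dosed with 23 nL compound, incubated a further 24 h. Luciferase detection, 12 min at room temp, luminescence.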
The depositor's hits bear a star; u = inconclusive; x = no result given; ! = not confirmed by another sample; [ ] = another dose, or the depositor's remark. Shown are actives, neighbours in structure and some others; about 5.7% of the full set was active somewhere. Unless noted, the call rests on the fitted dose curve; in most records, active means well fitted curve in the direction sought with a large enough effect; inconclusive means small, poorly fitted or top-dose-only effect, or another doubt; inactive means no such curve, though single readings can be large; an effect the other way counts as inactive or inconclusive.

SMILES	D3 ag	ClpP mod	D3 antag	GLP-1R agonist	GLP-1R inv ag	HEK293 tox
CCCNC(=O)Cc1c(O)c2ccccc2[nH]c1=O	-9.6	u	0.0	-0.8%	9.3%	-5.3%
CC1CCC(C(C)C)C(OC(=O)COC(=O)c2cccn2C)C1 (stereo unspecified)	5.2	-0.3%	6.4	3.1%	10µM*	-6.4%
Cn1ncn2c(=O)c3c(nc12)-c1ccccc1CC31CCCC1	0.5	x	13.8	6.9%	4.9%	3.6%
COc1ccc(Cl)cc1-c1cc(C(=O)Nc2ccc(F)cc2)[nH]n1	-19.3	3.3%	-68.7*	-6.2%	-24.5%	-25.4%
CCc1c(C)c2ccc(OCC(=O)OC(C)C)c(C)c2oc1=O	40.8*	25.1µM*	56.5	6.0%	2.6%	3.9%
Cc1ccc(NS(=O)(=O)c2c(C)nc3sc(C)c(C)n3c2=O)cc1F	3.3	-11.9%	x	x	-12.9%	0.6%
CCOc1ccccc1CN1CCN(Cc2c[nH]c3ccccc23)CC1CCO (stereo unspecified)	-3.1	1.2%	-6.4	3.5%	-26.8%	-4.8%
CCOc1nc(N=C(N)N)nc2c(C)cccc12	-0.3	15.8µM*	7.1	-37.8%	7.6%	-17.8%
O=C(Nc1ccc(NC(=O)c2ccc(Cl)c(S(=O)(=O)N3CCOCC3)c2)cc1)c1ccccc1	3.9	-24.4%	-4.6	-0.9%	-5.1%	0.6%
COc1ccc(-c2nc(Cn3c(SCc4cccc(F)c4)nc4cccnc43)c(C)o2)cc1	12.8	5.0%	x	x	u	-6.5%
Cc1ccc(-c2cccc(C(=O)NCc3ccccc3)n2)c2ccccc12	0.0	4.0%	-59.0*	12.4%	u	u
C=C(C)C(=O)OCC(=O)NCc1ccccc1	-2.0	x	10.1	-0.5%	u	11.2µM*
CCOC(=O)C(Cc1c[nH]c2ccccc12)NC(=O)COc1ccc(Cl)c(C)c1 (stereo unspecified)	19.6	-1.6%	x	x	u	4.8%
Nc1c2c(nc3ccccc13)N(c1ccccc1)CC2	-11.9	15.8µM*	-16.6	15.6%	u	u
CC(NCc1ccccc1)C1COc2ccccc2O1 (stereo unspecified)	4.9	0.6%	-1.0	12.4%	-27.5%	-4.8%
CCOc1ccc(CCNC(=O)c2ccc(CS(=O)(=O)c3ccccc3C)o2)cc1OCC	0.4	-3.0%	x	x	-36.2%	0.8%
Cc1ccccc1Cn1c(=O)n(CCCCC(=O)NCc2ccc3c(c2)OCO3)c(=O)c2ccccc21	9.8	-7.1%	x	0.6%	-13.7%	-2.0%
Cc1ccc(-n2cnc3scc(-c4cccs4)c3c2=O)cc1	-3.8	-13.9%	3.4	0.8%	10µM*	-6.0%
Cc1ccc(-c2nc3cccc(C)n3c2Nc2ccc(F)cc2)o1	x	3.8%	x	x	x	x
O=C(CSc1ncnc2c1oc1ccccc12)OCc1ccccc1	30.3*	-6.3%	11.2	11.7%	2.4%	7.5%
O=C(Nc1nc2c(s1)CCCC2)c1cc(-c2ccncc2)nc2ccccc12	-28.5	-4.5%	u	-0.6%	14.3%	-0.8%[1.53 µM]
Cc1ccccc1C(=O)NC1CCN(C(=O)NCc2ccccc2)CC1	21.4	3.0%	4.7	-2.4%	7.1%	-2.8%
CCC1CCCCN1C(=O)COc1ccc2c3c(c(=O)oc2c1)CCC3 (stereo unspecified)	1.3	28.2µM*	-23.0	21.4%	2.4%	-1.9%
CCN(CCCC(=O)c1ccc(F)cc1)CCc1ccccc1	32.4*	x	-28.4	-1.7%	u	-4.1%
O=C(NNC(=O)C1CCN(Cc2ccc(F)cc2Cl)CC1)Nc1ccc([N+](=O)[O-])cc1	-7.7	1.8%	-0.4	-0.3%	3.98µM*	8.3%
SMILES	D3 ag	ClpP mod	D3 antag	GLP-1R agonist	GLP-1R inv ag	HEK293 tox
CCN(CC)c1ccc(CNc2nc3ccccc3n2CCN2CCCCC2)cc1	-22.3	x	-18.5	16.3%	u	u
COc1cccc(C(c2sc3nc(-c4ccco4)nn3c2O)N2CCN(c3ccccc3F)CC2)c1 (stereo unspecified)	-10.2	0.8%	x	x	-23.4%	-4.0%
Cc1cc(F)ccc1S(=O)(=O)Nc1ccccc1C(=O)Nc1ccccc1N1CCOCC1	2.0	-4.6%	-28.0	-2.4%	u	22.4%
C/C(=N\N=C1\NC(=O)C(CC(=O)Nc2ccc(C)c(Cl)c2)S1)C(C)(C)C (stereo unspecified)	1.3	x	4.7	8.7%	11.2µM*	16.5%
Cc1cc(Nc2cccc(F)c2)nc(NCc2ccccc2)n1	-5.4	-24.3%	5.4	4.5%	u	-26.5%
CCc1ccc(S(=O)(=O)c2cn(C)c3cc(N4CCN(CC)CC4)c(F)cc3c2=O)cc1	3.7	11.2µM*	x	x	11.4%	0.3%
O=C(Nc1ccccc1)c1ccc[n+](Cc2ccc([N+](=O)[O-])cc2)c1	-25.2	-1.3%	-56.2*	-11.3%	8.7%	2.9%
N#CC(c1ccccc1)C(CC(=NO)c1ccccc1)c1ccccc1 (stereo unspecified)	1.6	-0.5%	7.5	-5.6%	8.91µM*	-2.9%
O=C(COC(=O)C1=NN(c2ccccc2)C(=O)CC1)NCc1ccccc1Cl	-5.4	28.2µM*	6.3	-8.2%	13.6%	22.4%
Cc1ccccc1C(=O)Nc1ccccc1C(=O)OCc1cc(=O)n2ccsc2n1	-13.6	-5.8%	x	x	13.4%	17.3%
CC(=O)N1CCN(C(=O)OC2CC3CC2[C@H]2CCCCN2C3=O)CC1 (stereo partly specified)	3.0	1.5%	9.9	-0.7%	22.4%	-3.6%
O=C(Nc1cccc2ccccc12)N1CC=CCC1	0.1	28.2µM*	12.1	-7.5%	4.4%	-22.1%
CC1=C(C(=O)OCCOc2ccccc2)C(c2ccc(C)o2)C2=C(CC(C)(C)CC2=O)N1 (stereo unspecified)	-9.4	-10.6%	-30.0	-0.7%	7.94µM*	10.1%
CCc1cccc(NC(=O)COC(=O)c2ccccc2OCc2ccccc2Br)c1	x	-9.7%	x	x	x	x
Nc1cc(C(=O)OCC(=O)NNC(=O)c2ccccc2)ccc1Cl	1.3	u	u	-16.2%	-22.1%	-13.9%
Cc1ccc2occ(CC(=O)Nc3ccc(S(=O)(=O)N4CCCC(C)C4)cc3)c2c1 (stereo unspecified)	7.3	-2.4%	x	x	11.2µM*	0.0%
O=C(Nc1nc2c(s1)CCCC2)c1cccs1	-0.4	-3.6%	23.4	-8.3%	10µM*	-15.5%
CCCNC(=O)C1(C)CCN(C(=O)c2ccc3c(c2)CCO3)C1 (stereo unspecified)	4.8	-0.4%	23.8	-5.0%	20.9%	1.4%
CC(C)(C)CC(=O)OCC(=O)[C@@]12OC(C)(C)O[C@@H]1C[C@H]1[C@@H]3CCC4=CC(=O)C=C[C@]4(C)[C@@]3(F)[C@@H](O)C[C@@]12C	-6.7	x	x	x	x	x
